These results are taken from PubChem BioAssay AID504467 (National Center for Advancing Translational Sciences (NCATS), 2011).

Structures are written as SMILES. The whole screen tested about 330,000 compounds, of which about 7,700 (2.3%) were called active. Where a call stands in place of a potency, no number is given. Not shown: some 26% with an inconclusive outcome. The call rests on the fitted dose curve; in most records, active means well fitted inhibition curve with a large enough effect; inconclusive means small, poorly fitted or top-dose-only effect, or effect the other way; inactive means flat fitted curve, though single readings scatter. Many of the other results were omitted from the sample, so actives are more common in it than they were.
Potency means the concentration at half of the fitted maximal effect.

This experiment in a line: qHTS screen for small molecules that inhibit ELG1-dependent DNA repair in human embryonic kidney (HEK293T) cells expressing luciferase-tagged ELG1. Further: nearly all actives have a fitted effect of over 55% in size. The following applies: HEK293T ELG1-luciferase reporter, luminescence, 16 h, DNA damage induced by 5-fluorouridine; series mostly up to 46.1 µM. The method in brief: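 Quantitative HTS, concentration-response format. 2,000 cells/well co-treated with 5-fluorouridine and compound, 16 hr in 5% CO2 at 37 °C; ONE-Glo luminescence read after 30 min.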
A general note: In qHTS, concentration-response curves come from the screen itself.
On to `COc1cc(Cl)c(C)cc1NC(=O)CSc1nnc(CN2CCCC2)o1`, for which the Potency entry was “inactive”. With `COc1ccccc1CN1CCN(C(c2ccccc2)c2ccccc2)CC1` the entry was “inactive”; with `CN[C@H](C(=O)NC[C@H]1O[C@@H](n2cnc3c(N)ncnc32)[C@H](O)[C@@H]1O)[C@@H](C)OCc1ccccc1`, “inactive”. For the molecule `CN1/C(=C\C(=O)c2cccnc2Cl)C(C)(C)c2ccccc21`, the Potency result was “inactive”. As for `NC(=O)C1CCN(C(=O)c2cn(-c3ccccc3)nc2-c2cccnc2)CC1`, the Potency entry is “inactive”. With `COc1cccc(CNC(=O)COc2cc(O)c3c(c2)OC(C)(C)CC3=O)c1` the entry was “inactive”; with `CC(=O)c1c(C)[nH]c(C(=O)COC(=O)CCOc2ccc(C)cc2)c1C`, “inactive”; with `COc1ccccc1C(CNC(=O)c1ccc(C)c(S(=O)(=O)N2CCCCC2)c1)N(C)C` (configuration not stated), “inactive”. Regarding `COc1ccc(CCNC(=S)N2CCN(S(=O)(=O)c3ccc(F)cc3)CC2)cc1`, the Potency entry is “inactive”. `CCN(C(=O)COC(=O)c1c(NC(C)=O)sc(C)c1C)C1CCS(=O)(=O)C1` (configuration not stated): the Potency result was “inactive”. Take `CCCc1nc(SCC(=O)Nc2ccccc2OC)c2c(=O)n(C)c(=O)n(C)c2n1`: the Potency was 23.1 µM (active). With `CC1CCC(NC(=O)CN(C)S(=O)(=O)c2ccc3c(c2)c(=O)n(C)c(=O)n3C)CC1` (configuration not stated) the entry was “inactive”; with `COc1ccc(NC(=O)COC(=O)c2n[nH]c3ccccc23)c(OC)c1`, “inactive”. With `COc1cc(OC)cc(-c2nnc(SCC(=O)Nc3ccc(C(=O)O)cc3)s2)c1` the entry was “inactive”; with `COc1cc(-c2n[nH]c(=S)n2Cc2ccccc2)cc(OC)c1OC`, “inactive”; with `O=c1oc(-c2ccccc2NS(=O)(=O)c2ccc(Cl)cc2)nc2ccccc12`, 14.6 µM (active). For `Cc1cccc(C(=O)N[C@H](C(=O)NCc2cccs2)C(C)C)c1`, the Potency entry is “inactive”.

Regarding `COc1ccc2[nH]c3c(c2c1)CCN1C(=O)C(CC(=O)NCCCN(C)C)C[C@H](C(=O)N2CCOCC2)[C@@]31CCC1CCCC1` (some centres not stated), the Potency entry is “inactive”. On to `CCOC(=O)c1ccc(N/C(=N/S(=O)(=O)c2ccccc2)c2ccccc2)cc1`, for which the Potency result was “inactive”. As for `Cc1ccccc1NC(=O)CSC1=NCCN1`, the Potency entry is “inactive”.

For the molecule `COc1ccc(/C=C2\CCCC3C2=NN(C(=O)c2scnc2C)C3c2ccc(OC)cc2)cc1` (configuration not stated), the Potency was 18.4 µM (active). With `COc1ccc(NC(=O)C2=NNC(=O)CC2)cc1S(=O)(=O)N1CCCCC1` the entry was “inactive”; with `CN1CCN(c2nc(Nc3ccc(O)cc3)nc3ccccc23)CC1`, “inactive”; with `CC(C)(C)n1nnnc1C(c1ccc(F)cc1)N1CCN(Cc2ccc3c(c2)OCO3)CC1` (configuration not stated), “inactive”. With `CCOc1ccc(NS(=O)(=O)c2ccc(C(=O)NC3CCN(Cc4ccccc4)CC3)cc2)cc1` the entry was “inactive”. With `CC1CC(C)CN(CCCNC(=O)c2csc3c2CCCCC3)C1` (configuration not stated) the entry was “inactive”.

As for `COCCn1c(SCC(=O)Nc2cc(Cl)ccc2OC)nc2c(c1=O)SC(C)C2` (configuration not stated), the Potency is 25.9 µM (active). Consider `O=C(Cc1ccc([N+](=O)[O-])cc1)Nc1ccc(C(=O)N2CCOCC2)cc1`, for which the Potency result was “inactive”.

`CC(C)n1cnc2c(NCc3ccccc3)cc(N[C@@H](CO)Cc3ccccc3)cc21`: the Potency is 16.4 µM (active).

`CC1CCCCC1NCC(=O)Nc1ccccc1C(=O)Nc1ccccc1` (configuration not stated): the Potency entry was “inactive”. In the case of `Cc1c(C(=O)N2CCCC2)c(S(=O)(=O)NCC(C)c2ccccc2)c(C)n1C` (configuration not stated), the Potency result is “inactive”.

On to `COc1ccc(NC(=O)C(CC(C)C)NC(=O)C2CCC(C)CC2)cc1` (configuration not stated), for which the Potency result was “inactive”. With `FC(F)(F)c1ccc2c3n(nc2c1)CCN=C3c1ccc(Cl)cc1` the entry was “inactive”.

Turning to `Cc1ccc(C(=O)OCC(=O)N2CCCCCC2)cc1S(=O)(=O)N1CCOCC1`, the Potency entry is “inactive”. Consider `Cc1ccc(Cl)c(OCC(=O)N(C)CC(=O)Nc2ccc(N3CCOCC3)cc2)c1`, for which the Potency entry is “inactive”. With `COc1ccccc1/C=N\Nc1cc(C)nc(-n2nc(C)cc2C)n1` the figure was 23.1 µM (active); with `Cc1ccc(C)c(S(=O)(=O)n2cnc3ccccc32)c1`, “inactive”. With `CN1C2CCC1CC(NC(=O)c1ccc([N+](=O)[O-])cc1)C2` (configuration not stated) the entry was “inactive”; with `COc1ccc(C(=O)NC2CCN(C(=S)Nc3ccccc3)CC2)cc1`, “inactive”. For `O=C(OCc1cc(=O)n2ccsc2n1)C1(c2ccc(Cl)cc2)CC1`, the Potency entry is “inactive”. Regarding `CN1c2ccc(C=O)c3c(C=O)ccc(c23)N(C)C1(C)C`, the Potency was 6.51 µM (active). With `CCOC(=O)c1cccc(NC(=O)CCc2c(C)nc3ncnn3c2C)c1` the entry was “inactive”. With `O=C(Cn1cnc2ccccc2c1=O)NCC1COc2ccccc2O1` (configuration not stated), the Potency entry is “inactive”. With `C=CCn1cc(C(=O)NCc2ccc(Cl)cc2)c(=O)c2cc(S(=O)(=O)N(CC)CC)ccc21` the figure was 8.2 µM (active); with `O=C(NCCCO)c1cc2c([nH]c3ccccc32)c(-c2ccc(F)cc2)n1`, 18.3 µM (active). For the molecule `COc1cc(C(=O)N[C@@H](C)C(=O)NCc2ccco2)cc(OC)c1OC`, the Potency entry was “inactive”. With `CN(CC(=O)Nc1cccc(F)c1)C(=O)C1=COCCO1` the entry was “inactive”; with `COc1ccc(/C=C(/NC(=O)c2ccccc2)C(=O)Nc2cccc(C(=O)O)c2)cc1`, “inactive”.

Regarding `Cc1noc(C)c1C(=O)NCC1COc2ccccc2O1` (configuration not stated), the Potency result is “inactive”.

Turning to `CC(Cc1ccccc1)C(=O)N(C)Cc1ccccc1` (configuration not stated), the Potency entry was “inactive”.

On to `CC(=O)NCCC(=O)Nc1cc(S(=O)(=O)N2CCCCC2)ccc1Oc1cccc(C)c1`, for which the Potency result was “inactive”.

With `NC(=O)c1ccc(Nc2ccc3c(c2)CCC3)c([N+](=O)[O-])c1`, the Potency was 11.6 µM (active). With `NC(=O)c1nsc(C(=O)N(CC(=O)NCc2ccc(F)cc2)Cc2ccco2)c1N` the entry was “inactive”.

In the case of `Cc1nc(SCC(=O)NC2CCCCC2C)c(C#N)c(C)c1C` (configuration not stated), the Potency result is “inactive”. As for `O=S(=O)(NC1CCCCC1N1CCN(c2ccccc2F)CC1)c1ccccc1` (configuration not stated), the Potency entry was “inactive”. For the molecule `O=C(CCl)Nc1cccc(CP(=O)(c2ccccc2)c2ccccc2)c1`, the Potency was 14.6 µM (active). Take `CCOC(=O)C1CCN(Cc2c(C(=O)N3CCOCC3)nc3c(C)cccn23)CC1`: the Potency result was “inactive”. On to `CC1(c2ccc3ccccc3c2)NC(=O)N(CC(N)=O)C1=O` (configuration not stated), for which the Potency entry was “inactive”. With `CC1C(=O)C(C)C(c2ccc(O)cc2)NC1c1ccc(O)cc1` (configuration not stated) the entry was “inactive”; with `COc1ccc(S(=O)(=O)N2CCOCC2)cc1C(=O)NC1CCCCC1`, “inactive”; with `O=C(Nc1nnc(COc2ccccc2)s1)Nc1ccccc1F`, “inactive”. With `CCCS(=O)(=O)N1CCCC(C(=O)N2CCN(c3ccccc3)CC2)C1` (configuration not stated) the entry was “inactive”. With `O=c1[nH]c(N2CCN(Cc3ccc4c(c3)OCO4)CC2)nc2c1CCCC2`, the Potency result was “inactive”. With `Cc1cccc(NC(=O)Nc2ccc(OCc3ccccc3)cc2)n1` the entry was “inactive”; with `CCc1nn(CCCC(=O)Nc2ccc(C)cc2C)c(=O)c2cc3occc3n12`, “inactive”; with `CC(=O)N1CCCc2cc(S(=O)(=O)CCC(=O)N3CCN(c4ccccc4)CC3)ccc21`, “inactive”. With `Cc1cc(C)c(S(=O)(=O)n2cc(C(C)C(N)C(=O)O)c3ccccc32)c(C)c1` (configuration not stated) the entry was “inactive”; with `COCCNc1cc(-c2ccccc2)nc2cc(-c3cccc(F)c3)nn12`, 18.3 µM (active); with `CCOC(=O)N1CCN(C(=O)c2ccccc2SCC(=O)NCC2CCCCC2)CC1`, “inactive”. Turning to `Cc1ccc(NC(=S)NCCc2ccc(Cl)cc2)c(C)c1`, the Potency result was “inactive”. Consider `COC(=O)Cc1ccc(OC(=O)C2CCN(S(=O)(=O)c3ccc(OC)c(OC)c3)CC2)cc1`, for which the Potency entry is “inactive”. With `COc1cc(OC)cc(C(=O)NC2CCN(C(=O)N3c4ccccc4Sc4ccccc43)CC2)c1` the figure was 13 µM (active). With `CC(OC(=O)c1ccc([N+](=O)[O-])cc1)C(=O)NCC1CCCCC1` (configuration not stated) the entry was “inactive”; with `COc1ccc(NS(=O)(=O)c2ccc(C)c(C(=O)NCC(c3cccs3)N3CCOCC3)c2)cc1` (configuration not stated), “inactive”. With `Cc1ccc(C(=O)NCCNC(=O)c2cnccn2)cc1`, the Potency result is “inactive”.

`O=C(N/N=C/c1ccc(O)c2ccccc12)c1cccnc1`: the Potency result is “inactive”. `CCCCCc1c(C)nc(N2CCN(Cc3ccc4c(c3)OCO4)CC2)[nH]c1=O`: the Potency result is “inactive”. On to `COc1ccc(C(=O)Nc2ccc3nc(N4CCCCC4)cc(C)c3c2)cc1OC`, for which the Potency is 23.1 µM (active). Consider `CCCCc1ccc(NS(=O)(=O)c2cccc(C(=O)N3CCCN(C)CC3)c2)cc1`, for which the Potency result was “inactive”. With `C/C=C/C(=O)Nc1ccc(N2CCN(c3ccc(C(F)(F)F)cn3)CC2)nc1` the entry was “inactive”; with `C=CCC[C@@H](Cc1ccc(F)cc1)C(=O)OC[C@H](Cc1c[nH]c2ccccc12)NC(=O)[C@@H](CC=C)CC(=O)N(CCO)Cc1ccccc1`, 20.6 µM (active). With `COc1ccc(-c2cc(C(=O)N(C)CC(=O)Nc3ccccc3Cl)c3ccccc3n2)cc1OC` the figure was 2.06 µM (active); with `Cc1ccc(C2C3=C(Nc4[nH]n(-c5ccccc5)c(=O)c42)c2ccccc2C3=O)cc1` (configuration not stated), “inactive”; with `Cc1ccc2c(c1)C1CN(C)CCC1N2S(=O)(=O)c1cccc(F)c1` (configuration not stated), “inactive”. With `CCn1c2ccccc2c2cc(NC(=O)COC(=O)c3cc(S(=O)(=O)N4CCCCC4)ccc3Cl)ccc21` the entry was “inactive”. Take `COc1ccccc1C(=O)NCC(=O)NCCSc1ccc(Br)cc1`: the Potency result was “inactive”. With `CC(=O)c1c(C)[nH]c(C(=O)COC(=O)c2cccc(S(=O)(=O)N(C)c3ccccc3)c2)c1C` the figure was 18.4 µM (active); with `CCC(C)NC(=O)c1ccc(NC(=O)CC2SC(N3CCCCC3)=NC2=O)cc1` (configuration not stated), “inactive”; with `CN(CC(=O)Nc1ccc(Cl)cc1)CC(=O)Nc1cccc2ccccc12`, “inactive”. With `COc1ccc(S(=O)(=O)N2CCN(CC(=O)N3CCOCC3)CC2)cc1OC` the entry was “inactive”; with `CN(C)S(=O)(=O)c1cc(NC(=O)CN2C(=O)NC3(CCCc4ccccc43)C2=O)ccc1Cl` (configuration not stated), 25.9 µM (active).

Turning to `COc1ccc(C(=O)COC(=O)CN2C(=O)C3CC=CCC3C2=O)c(OC)c1` (configuration not stated), the Potency result was “inactive”.

For `COc1cc(NC(=O)COC(=O)c2cc(S(=O)(=O)N3CCOCC3)ccc2F)cc(OC)c1`, the Potency result was “inactive”. With `CCN(CC)C(=O)[C@H]1CC(CC(=O)NCc2ccco2)C(=O)N2CCc3c([nH]c4ccccc34)[C@]12C` (some centres not stated) the entry was “inactive”. As for `Cc1ccc(C(=O)OCC(=O)Nc2ccc(Cl)cn2)cc1S(=O)(=O)N1CCOCC1`, the Potency result is “inactive”. With `CCc1ccc(OCC2c3cc(OC)c(OC)cc3CCN2C(C)=O)cc1` (configuration not stated) the figure was 6.51 µM (active); with `CCOc1ccc(CC(=O)NCCS(=O)(=O)N2CCN(c3ccccc3)CC2)cc1`, “inactive”.
